CHX counter: Cycloheximide Counterscreen for Small Molecule Inhibitors of Shiga Toxin. hit rate 12% among 300,000. AID 2314, 2010. max response, %. cell reporter, cycloheximide protein synthesis inhibition counterscreen; in the data active = max response mostly above about 13%, no sharp cut-off; inactive = mostly below about 14%; also: read at 38.3 µM for the half of the compounds with a filed dose
HCV inh: qHTS Assay for Inhibitors of Hepatitis C Virus (HCV). hit rate 3.4% among 340,000. Potency, µM (doses to about 41.8 µM), most hits filed as inhibitors. Huh7.5.1 HCVcc-Cre infection, luciferase reporter, 44 h. AID 651820, 2012
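Whole-lifecycle infectious HCVcc-Cre system; cells 1,000/well, compound then virus (~0.5 moi) added 4 h after plating, 44 h culture. Luciferase read 15 sec following 15 min substrate incubation, room temp.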
Pf growth 96h: Primary qHTS for delayed death inhibitors of the malarial parasite plastid, 96 hour incubation; P. falciparum luciferase reporter growth, 96 h; Potency, µM (highest dose often 28.7 µM), most hits filed as inhibitors; hit rate 6.9% among 320,000
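Readout is luminescence from an integrated firefly luciferase in P. falciparum. Red cells, 2% hematocrit and 0.05% parasitemia final, were cultured with compound through two parasite generations (96 hours) at 37 C, 5% CO2.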
Pf growth 48h: Primary qHTS for delayed death inhibitors of the malarial parasite plastid, 48 hour incubation | P. falciparum luciferase growth in erythrocytes, 48 h | AID 504832, 2011 | Potency, µM (series often up to 28.7 µM), hits mostly inhibitors | hit rate 5.9% among 310,000
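Luminescence readout; reporter = integrated firefly luciferase in P. falciparum. RBC culture at 2% hematocrit, 0.1% parasitemia final, 37 C/5% CO2; decreased signal taken as growth inhibition.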
Shiga inhibitor: A qHTS for Small Molecule Inhibitors of Shiga Toxin; AID 2315, 2010; inhibition, % at 38.7 µM; Vero cells, Shiga toxin protein synthesis inhibition reporter; hit rate 9.2% among 290,000; in the data active = inhibition mostly above about 28%, no sharp cut-off; inactive = mostly below about 43%
HCMV antiviral: qHTS Assay for inhibitors of the human cytomegalovirus (HCMV) | HFF cells, HCMV-luciferase reporter, 72 h; stronger effect = lower value | AID 1259415, 2018 | activity change, negative = inhibition, % at 57.5 µM | hit rate 4.5% among 410,000; in the data active = activity change below about -60%; inconclusive = no clear call, values can overlap the other calls; inactive = above about -39%
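Two-dose cell screen: HFF monolayers treated with compounds and infected with luciferase-expressing HCMV at 1 PFU/cell, 72 h at 37C, then lysed for luciferase measurement.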
A number is an active result; [ ] = another dose, or the depositor's remark. This is a sample that favours compounds with a hit; in the whole collection about 21% have one here. Unless noted, calls follow the shape of the dose curve; as a rule, active = well fitted inhibition curve with a large enough effect; inconclusive = small, poorly fitted or top-dose-only effect, or another doubt; inactive = no such curve, though single readings can be large or run the other way.

CC(=O)Nc1ccc2c(c1)Cc1c-2cc(Br)c(N)c1Br was read as HCV inh 11µM and HCMV antiviral inactive.
O=C(COc1ccccc1Cl)NCCc1ccc2c(c1)OCCO2 was read as CHX counter 42, HCV inh inconclusive, Pf growth 96h inactive, Pf growth 48h inactive, Shiga inhibitor 58 and HCMV antiviral inactive.
Screening CCOC(=O)CNC(=O)N1CCCC(CNS(=O)(=O)c2cccs2)C1 (stereo not given) returned CHX counter inactive, HCV inh inactive, Pf growth 96h 10µM, Pf growth 48h inactive, Shiga inhibitor inactive and HCMV antiviral inactive.
Screening Cc1c(C(=O)Nc2ccc(S(=O)(=O)N(C)C3CCN(C)CC3)cc2)oc2ccccc12 returned HCV inh 6.3µM, Pf growth 96h inconclusive, Pf growth 48h 4.7µM and HCMV antiviral inconclusive.
`CCOC(=O)c1cc(-c2cccs2)[nH]n1` gave CHX counter 22, HCV inh inactive, Pf growth 96h inactive, Pf growth 48h inactive, Shiga inhibitor 60 and HCMV antiviral inactive.
Screening Cc1c(C(=O)N2CCCCCC2)c(S(=O)(=O)Nc2cccc(F)c2)c(C)n1C returned CHX counter inactive, HCV inh inactive, Pf growth 96h inactive, Pf growth 48h inactive, Shiga inhibitor inactive and HCMV antiviral inactive.
For NCC(=O)O the results were CHX counter inactive and Shiga inhibitor inactive.
Screening Cc1cc(Cl)cc(C)c1OCCCCCn1ccnc1 returned CHX counter inactive, HCV inh inconclusive, Pf growth 96h inactive, Pf growth 48h inconclusive, Shiga inhibitor inactive and HCMV antiviral inactive.
Cc1cccc(NC(=O)c2ccc(-n3cccn3)c([N+](=O)[O-])c2)c1 was read as CHX counter 31.6, HCV inh inconclusive, Pf growth 96h inconclusive, Pf growth 48h inactive, Shiga inhibitor inactive and HCMV antiviral inactive.
For N#Cc1nc(COc2ccc(Cl)cc2)oc1N1CCCCCC1 the results were CHX counter inactive, HCV inh inconclusive, Pf growth 48h inconclusive, Shiga inhibitor inactive and HCMV antiviral inactive.
Screening COc1ccc(NC(=O)CCN2CCN(Cc3ccccc3)CC2)c(OC)c1 returned CHX counter inactive, HCV inh inactive, Pf growth 96h inactive, Pf growth 48h inconclusive and HCMV antiviral inactive.
`Fc1ccc(-c2cc(-c3cccs3)cc(-c3ccccc3)n2)cc1` gave CHX counter inactive, HCV inh inactive, Pf growth 96h inconclusive, Pf growth 48h inconclusive, Shiga inhibitor inactive and HCMV antiviral inactive.
`CCC(Cc1ccccc1)NC(=O)CN1C(=O)COc2ccc(S(=O)(=O)N3CCCCCC3)cc21` (stereo not given) gave HCMV antiviral inactive.
CN=C1S/C(=C\c2ccc(O)c(Br)c2)C(=O)N1C was read as CHX counter inactive, HCV inh inactive, Pf growth 96h inactive, Pf growth 48h inactive, Shiga inhibitor inactive and HCMV antiviral inactive.
For CCCCCCCNC(=O)C1(CC2CC(c3cccc(Br)c3)=NO2)CCN(C(=O)c2ccccc2)CC1 (stereo not given) the results were HCV inh inactive, Pf growth 96h inconclusive, Pf growth 48h 13µM and HCMV antiviral inactive.
`COc1ccc(NC(=O)/C(C#N)=C/c2ccc(C)o2)cc1` gave HCMV antiviral inactive.
`CC1CCCN(S(=O)(=O)c2cccc(-c3cn4cccnc4n3)c2)C1` (stereo not given) gave CHX counter inactive, HCV inh inconclusive, Pf growth 96h inconclusive, Pf growth 48h inactive, Shiga inhibitor inactive and HCMV antiviral inactive.
Screening CCCNC(=O)C(Cc1ccccc1)NS(=O)(=O)c1ccc2c(c1)c(=O)n(C)c(=O)n2C (stereo not given) returned CHX counter inactive, HCV inh inactive, Pf growth 96h inconclusive, Shiga inhibitor inactive and HCMV antiviral inconclusive.
`CCC(=O)Nc1ccc(-c2ccc(N3CCC(C)CC3)nn2)cc1` gave CHX counter 29, HCV inh inactive, Pf growth 96h inconclusive, Pf growth 48h inactive and Shiga inhibitor 76.
For CNC(=O)c1ccc2snnc2c1 the results were CHX counter inactive, HCV inh inactive, Pf growth 96h inactive, Shiga inhibitor inactive and HCMV antiviral inactive.
Screening COc1ccc(/C(C)=N/NC(=O)c2ccncc2)cc1 returned CHX counter inactive, HCV inh inactive, Pf growth 96h inactive, Pf growth 48h inactive, Shiga inhibitor inactive and HCMV antiviral inactive.
`N#Cc1ccccc1COC(=O)c1cccc(S(=O)(=O)N2CCCC2)c1` gave HCV inh inconclusive and HCMV antiviral inactive.
`Cc1cc(C=O)c(C)n1-c1sc2c(c1C(=O)O)CCCC2` gave CHX counter inactive, HCV inh inactive, Pf growth 96h inconclusive, Pf growth 48h inactive, Shiga inhibitor inactive and HCMV antiviral inactive.
For CCc1c(C)c2ccc(O)c(CN3CCN(c4ccccc4)CC3)c2oc1=O the results were HCMV antiviral -60.6.
Screening COC(=O)c1c(NC(=O)CCC(=O)O)sc(Cc2ccccc2)c1C returned CHX counter inactive, HCV inh inactive, Pf growth 96h inactive, Pf growth 48h 12µM, Shiga inhibitor inactive and HCMV antiviral inactive.
Cc1csc(=O)n1CC(=O)OCC(=O)c1c(N)n(C)c(=O)n(C)c1=O was read as HCV inh inconclusive, Pf growth 96h inactive, Pf growth 48h inactive and HCMV antiviral inactive.
For C[C@H](CO)N1C[C@H](C)[C@H](CN(C)C(=O)NC2CCCCC2)Oc2ncc(Br)cc2C1=O the results were HCMV antiviral inactive.
For COc1ccc2c(c1)Cc1sc(NC(=O)c3cccs3)nc1-2 the results were CHX counter 74.0, HCV inh inconclusive, Pf growth 96h inactive, Pf growth 48h 5.86µM, Shiga inhibitor 149.1 and HCMV antiviral inactive.
Screening CC(C)n1ncc2c(C(=O)Nc3ccc(S(C)(=O)=O)cc3)cc(C3CC3)nc21 returned HCV inh 5.6µM, Pf growth 96h inconclusive, Pf growth 48h inconclusive and HCMV antiviral inactive.
For COc1ccc(CCn2c(C3CCCCC3)nc3c(c(=O)c4ccccc4n3C)c2=O)cc1 the results were CHX counter inactive, HCV inh 3.5µM, Pf growth 96h inconclusive, Pf growth 48h inconclusive, Shiga inhibitor inactive and HCMV antiviral inactive.
For COc1ccc(NC(=O)c2ccc3snnc3c2)cc1 the results were CHX counter 46, HCV inh inactive, Pf growth 96h inactive, Pf growth 48h inactive, Shiga inhibitor 64 and HCMV antiviral inactive.
